Test [1] has as its target Estrogen receptor (Homo sapiens) (UniProt P03372). Nature of the test: CCTE_Deisenroth_AIME_384WELL_LUC_Active: CCTE's 384-well Estrogen Receptor Transactivation Assay with AIME metabolic competence (ERTA luciferase; metabolism positive), Deisenroth Lab (AID 2284030). The procedure, abridged:
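VM7Luc4E2 breast cells were given, for 24 hours, medium pre-incubated for 2 hours with parent chemical (0.002-200 uM, 10 concentrations) and alginate-encapsulated phenobarbital/beta-naphthoflavone-induced rat hepatic S9. Luciferase gain of signal was fitted against 17beta-estradiol; n=4 or more.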

The nature of test [2]: CCTE_Deisenroth_AIME_384WELL_CTox_Active: Cytotoxicity Assessment (CTOX) in CCTE's 384-well Estrogen Receptor Transactivation Assay with AIME metabolic competence (metabolism positive), Deisenroth Lab (AID 2284037).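 Further: chemicals first conditioned 2 h by alginate-bound induced rat liver S9 before cells; activity means signal loss indicating cell death.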 The procedure, abridged: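 Cytotoxicity in VM7Luc4E2 breast cells, 24 hour, measured as protease-substrate fluorescence loss, after 2-hour metabolic conditioning with induced rat hepatic S9 in alginate microspheres. Concentrations 0.002 - 200 uM, 10 points, bidirectional fitting.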

The target of test [3] is Estrogen receptor (Homo sapiens) (UniProt P03372). Nature of the test: CCTE_Deisenroth_AIME_384WELL_LUC_Inactive: CCTE's 384-well Estrogen Receptor Transactivation Assay without AIME metabolic competence (ERTA luciferase; metabolism negative), Deisenroth Lab (AID 2284038).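 Further: VM7Luc4E2 breast cells given medium preincubated 2 h with S9-free microspheres; hits raise estrogen receptor luciferase signal so potencies reflect agonists.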 The procedure, abridged:
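Metabolism-negative mode: AIME lids stamped in alginate-water, no hepatic S9. 2 h chemical incubation → medium onto VM7Luc4E2 ERTA, 24 h. Readout luciferase luminescence; gain-of-signal fit vs 17beta-estradiol. Conc. 0.002 - 200 uM.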

Test [4] is described as follows: CCTE_Deisenroth_AIME_384WELL_CTox_Inactive: Cytotoxicity Assessment (CTOX) in CCTE's 384-well Estrogen Receptor Transactivation Assay without AIME metabolic competence (metabolism negative), Deisenroth Lab (AID 2284039).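 Further: cell viability via live-cell protease substrate cleaved to fluorescent probe; cells exposed 24 h to medium preincubated 2 h with alginate-water beads without S9; loss of fluorescence signal means loss of viability.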 The gist of the method:
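Fluorescence from a live-cell protease substrate, read after 24 h in VM7Luc4E2 cells, indicated viability. Test medium came from a 2 h AIME step without hepatic S9 (alginate-water microspheres); concentrations spanned 0.002 - 200 uM, single technical replicate per run.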

Test [5] has as its target Estrogen receptor (Homo sapiens) (UniProt P03372). In words: CCTE_Deisenroth_AIME_384WELL_LUC_Shift: CCTE's 384-well Estrogen Receptor Transactivation Assay with AIME metabolic competence data shift (ERTA luciferase; difference in metabolism positive and negative), Deisenroth Lab (AID 2284041; active means hit-call score of the fitted dose curve at least 0.9, where 1 is the maximum; inactive means score below 0.9;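 further: shift is response with S9 minus without S9 so positive means metabolism raised ER signal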). The gist of the method: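 Test chemicals (0.002–200 uM, 10-point) were pre-incubated 2 h with alginate microspheres containing phenobarbital/beta-naphthoflavone-induced male Sprague Dawley rat liver S9 or water, then medium was transferred to VM7Luc4E2 cells for 24 h luciferase readout; shift = S9-positive minus S9-negative normalized response.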

A further test deals with DIO2 (gene 1734). In words: CCTE_GLTED_hDIO2: CCTE's human Deiodinase 2 (DIO2) Inhibition Assay, Great Lakes Toxicology and Ecology Division (GLTED) Lab (AID 2284050). The gist of the method: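 Readout: absorbance from Sandell-Kolthoff detection of free iodide released by human DIO2 during a 3 h incubation with chemical. Cell-free format, n=3; activity fitted relative to DMSO negative control.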

The nature of test [6]: CCTE_Shafer_MEA_dev_per_burst_spike_percent: CCTE's Neural Network Formation Assay for Percent of Spikes in a Burst, Shafer Lab (AID 2284032; active means hit-call score of the fitted dose curve at least 0.9, where 1 is the maximum; inactive means score below 0.9). The procedure, abridged: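 Value is trapezoidal AUC over recordings on days 5, 7, 9 and 12 of the well-mean fraction of spikes falling in single-electrode bursts; rat cortical cultures exposed continuously from plating, treatment renewed DIV 5 and 9, fitted downward against DMSO.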

A short description of test [7]: CCTE_Shafer_MEA_dev_active_electrodes_number: CCTE's Neural Network Formation Assay for Number of Active Electrodes, Shafer Lab (AID 2284040).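 Further: potency for loss of active electrodes versus DMSO so lower counts are hits.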 The procedure, abridged:
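Developing rat cortical networks on MEAs, exposed DIV 0–12. Value is the AUC of active-electrode counts (≥5 spikes/min) from days 5, 7, 9, 12, relative to DMSO.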

Test [8] in a line: CCTE_Shafer_MEA_dev_burst_rate: CCTE's Neural Network Formation Assay for Burst Rate, Shafer Lab (AID 2284042; active means hit-call score of the fitted dose curve at least 0.9, where 1 is the maximum; inactive means score below 0.9). The gist of the method: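 Developmental network assay measuring how 12-day exposure of rat cortical neuron cultures alters bursting on extracellular MEA recordings. Values are AUC of well-mean burst rate across four recording days, relative to DMSO vehicle.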
The nature of test [9]: CCTE_Shafer_MEA_dev_bursting_electrodes_number: CCTE's Neural Network Formation Assay for Number of Bursting Electrodes, Shafer Lab (AID 2284043).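 Further: potency is for loss of bursting electrodes relative to DMSO.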 The procedure, abridged:
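Number of electrodes reaching ≥1 burst every 2 min was recorded at DIV 5, 7, 9 and 12 and collapsed as trapezoidal area under the curve. Cultures were rat cortical neurons on MEA plates, dosed continuously from plating with medium and treatment refreshed on DIV 5 and 9.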

The nature of test [10]: CCTE_Shafer_MEA_dev_per_burst_interspike_interval: CCTE's Neural Network Formation Assay for Burst Interspike Interval, Shafer Lab (AID 2284044; active means hit-call score of the fitted dose curve at least 0.9, where 1 is the maximum; inactive means score below 0.9). The procedure, abridged: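 Mean interspike interval within single-electrode bursts, averaged over bursting electrodes, from rat cortical cultures on MEA plates recorded on days 5, 7, 9 and 12. Continuous compound exposure from plating; trapezoidal AUC fitted downward relative to DMSO.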

Test [11] can be described thus: CCTE_Shafer_MEA_dev_burst_duration_mean: CCTE's Neural Network Formation Assay for Mean Burst Duration, Shafer Lab (AID 2284045; active means hit-call score of the fitted dose curve at least 0.9, where 1 is the maximum; inactive means score below 0.9). The gist of the method: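 Mean single-electrode burst duration (first to last spike), averaged over bursting electrodes per well, then integrated as area-under-curve across recordings at days 5, 7, 9 and 12. Rat cortical cultures on MEAs, compound present from plating, refreshed at feeds.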

A short description of test [12]: CCTE_Shafer_MEA_dev_interburst_interval_mean: CCTE's Neural Network Formation Assay for Mean Interburst Interval, Shafer Lab (AID 2284046; active means hit-call score of the fitted dose curve at least 0.9, where 1 is the maximum; inactive means score below 0.9;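 further: well-mean interburst interval of bursting electrodes as AUC over four recording days; curve fitted for decrease in interburst interval relative to DMSO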). The procedure, abridged:
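Network formation assay in primary rat cortical cultures, exposed from DIV 0 to 12. Mean interburst interval per well, integrated as AUC over four recordings.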

Test [13] in a line: CCTE_Shafer_MEA_dev_inter_network_spike_interval_mean: CCTE's Neural Network Formation Assay for Mean Inter-network Spike Interval, Shafer Lab (AID 2284047; active means hit-call score of the fitted dose curve at least 0.9, where 1 is the maximum; inactive means score below 0.9). The gist of the method: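 Compound was given at plating to primary rat cortical neurons and renewed with full medium changes on DIV 5 and 9. Extracellular activity was recorded on days 5, 7, 9, 12; AUC values were fitted for loss relative to DMSO control.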

The nature of test [14]: CCTE_Shafer_MEA_dev_network_spike_number: CCTE's Neural Network Formation Assay for Number of Network Spikes, Shafer Lab (AID 2284048; active means hit-call score of the fitted dose curve at least 0.9, where 1 is the maximum; inactive means score below 0.9;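 further: synchronized bursts across electrodes counted on days 5 7 9 12 and integrated as AUC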). The procedure, abridged:
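Number of network spikes (coordinated firing across electrodes) recorded on days 5, 7, 9 and 12 and summarised as area under the curve. Rat cortical cultures on MEA, continuous compound exposure with full medium/treatment exchange at DIV 5 and 9.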

The nature of test [15]: CCTE_Shafer_MEA_dev_network_spike_peak: CCTE's Neural Network Formation Assay for Mean Number of Electrodes in Network Spike, Shafer Lab (AID 2284049; active means hit-call score of the fitted dose curve at least 0.9, where 1 is the maximum; inactive means score below 0.9;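 on AC50: fitted for loss of signal meaning fewer electrodes in network spikes than DMSO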). The gist of the method:
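Rat cortical primary culture, 1.5 x 10^5 cells/well, 48-well MEA (16 electrodes/well). Dosing day 0 through DIV 12, full media/compound exchange DIV 5, 9. AxIS adaptive spike detection; AUC over days 5/7/9/12; loss-of-signal vs DMSO.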

Test [16] is described as follows: CCTE_Shafer_MEA_dev_spike_duration_mean: CCTE's Neural Network Formation Assay for Mean Spike Duration, Shafer Lab (AID 2284051; active means hit-call score of the fitted dose curve at least 0.9, where 1 is the maximum; inactive means score below 0.9;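 on AC50: potency for a decrease in mean network spike duration versus DMSO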). The procedure, abridged:
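With DMSO as baseline, loss of mean network spike duration was scored from extracellular recordings of rat cortical neurons on MEA plates. Exposure spanned plating to DIV 12; the four recording days were collapsed into one AUC value.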

Test [17] can be described thus: CCTE_Shafer_MEA_dev_network_spike_duration_std: CCTE's Neural Network Formation Assay for Standard Deviation of Network Spike Duration, Shafer Lab (AID 2284052; active means hit-call score of the fitted dose curve at least 0.9, where 1 is the maximum; inactive means score below 0.9;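 further: hits are decreases in network spike duration SD versus DMSO vehicle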). The procedure, abridged: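 Developing networks of rat cortical neurons were exposed over twelve days in vitro on 48-well MEA plates. Trapezoidal AUC of recordings (DIV 5–12) was analysed for signal loss relative to DMSO vehicle.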

Records with an inconclusive call do not appear. Some compounds were tested as several samples or in several runs, with calls that do not always agree. Activity calls are given as the source filed them. How the source made its calls, unless noted: active means hit-call score of the fitted dose curve at least 0.9, where 1 is the maximum; inconclusive means response in the unintended direction; inactive means score below 0.9.

A word on the AC50: it is the concentration at which the activity in the assay is half-maximal.

Sequence of Estrogen receptor (Homo sapiens) (P03372 whole entry, looked up): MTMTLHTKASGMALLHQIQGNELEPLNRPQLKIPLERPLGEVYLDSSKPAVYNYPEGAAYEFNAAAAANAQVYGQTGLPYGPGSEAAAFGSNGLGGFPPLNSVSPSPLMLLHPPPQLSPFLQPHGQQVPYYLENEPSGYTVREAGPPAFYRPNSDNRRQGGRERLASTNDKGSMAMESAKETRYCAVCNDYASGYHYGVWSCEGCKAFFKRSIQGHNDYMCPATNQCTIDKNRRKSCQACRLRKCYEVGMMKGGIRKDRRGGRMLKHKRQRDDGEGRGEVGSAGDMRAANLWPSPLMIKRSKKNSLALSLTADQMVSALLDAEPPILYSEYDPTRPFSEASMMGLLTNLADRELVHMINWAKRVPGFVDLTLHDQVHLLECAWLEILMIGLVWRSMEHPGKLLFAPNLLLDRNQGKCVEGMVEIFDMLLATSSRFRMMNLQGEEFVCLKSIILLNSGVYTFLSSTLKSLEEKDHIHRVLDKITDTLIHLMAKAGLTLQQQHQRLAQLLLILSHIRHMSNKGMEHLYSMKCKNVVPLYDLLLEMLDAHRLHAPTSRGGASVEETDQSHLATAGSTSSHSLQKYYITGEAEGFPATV

Regarding `C=CC(=O)NCNC(=O)C=C`, the result in [1], in test [2], in test [3] and in test [5] was inactive. The AC50 in test [4] is 19.8 µM (active).

`O=C(N[C@H]1CN2CCC1CC2)c1cc2ccoc2cn1`: the call in test [1], in test [2], in test [3], in test [4] and in test [5] was inactive.

As to `CCCCCCCCCc1ccc(O)cc1`, the AC50 in test [1] was 26.3 µM (active); in test [2], 150 µM (active); in test [3], 24.5 µM (active); in test [4], 146 µM (active); in test [5] it was 31400 nM (active); in the test with DIO2 (gene 1734) it was 136 µM (active).

For `OCC(O)CO`, the AC50 in [1] is 0.0002 µM (active); in [3], 0.000417 µM (active); in [5] it was 0.51 nM (active). The compound was classed as inactive in test [1], in test [2], in [3], in [4] and in test [5].

Turning to `C[C@]12CCC(=O)C=C1CC[C@@H]1[C@@H]2CC[C@]2(C)C(=O)CC[C@@H]12`, the compound was classed as inactive in test [1], in test [2], in [3], in test [4] and in [5].

For `CCC(C)(c1ccc(O)cc1)c1ccc(O)cc1`, the AC50 in [1] was 0.927 µM (active); in test [2], 164 µM (active); in [3], 0.206 µM (active); in test [4], 189 µM (active); in [7], 4.56 µM (active); in test [5], 107 nM (active). In addition, the AC50 was 3.23 µM (active) in [9], 10 µM (active) in [15] and 10 µM (active) in [16]. For the same compound, the outcome in test [6], in test [8], in [10], in [11], in test [12] and in [13] was inactive. Moreover, the compound was classed as inactive in test [14] and in test [17].

For `CCC(=O)O[C@H]1CC[C@H]2[C@@H]3CCC4=CC(=O)CC[C@]4(C)[C@H]3CC[C@]12C`, the call in test [1], in test [2], in test [3], in [4] and in test [5] was inactive.

In the case of `COS(=O)(=O)OC`, the outcome in test [1], in test [2], in test [3] and in [5] was inactive.

Take `Nc1ccc(-c2ccc(N)cc2)cc1`: the outcome in [1], in test [2], in test [3], in test [4] and in [5] was inactive.

For the compound `O=C(O)C(F)(F)C(F)(F)C(F)(F)C(F)(F)C(F)(F)C(F)(F)C(F)(F)C(F)(F)F`, the outcome in test [1], in test [6], in test [3], in test [5], in test [8] and in [10] was inactive. For the same compound, the outcome in test [11], in [12], in [13], in [14], in test [15] and in test [16] was inactive. In [17], the call was inactive. For the same compound, the concentration at half-maximal activity (AC50) in [2] is 146 µM (active); in [4], 164 µM (active); in the test with DIO2 (gene 1734), 46.1 µM (active).

Consider `Cc1cccc([N+](=O)[O-])c1`, for which the result in test [1], in test [2], in test [3], in [4] and in [5] was inactive.

As for `Cc1cc(-c2ccc(N)c(C)c2)ccc1N`, the AC50 in test [1] is 11.9 µM (active); in [3], 15.2 µM (active). The outcome in [2], in [4] and in test [5] was inactive.
